Assay [1] is described as follows: circadian clock period modulators, cell-based, LOPAC library, luminescence reporter (AID 2774).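 Further: values are relative to mean of DMSO wells on each plate.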 As to conditions: circadian reporter cells, at 7 µM, actives lie on both sides.
Assay [2] deals with Hepatitis C virus NS3 helicase. Kind of assay: HCV NS3 helicase inhibitors, primary screen, biochemical, fluorescence polarization, LOPAC1280 library (AID 687035; in the data active means inhibition above about 37%). As to conditions: Purified HCV NS3 helicase, Cy5-dT15 ssDNA binding fluorescence polarization; stronger effect = higher value; concentration not given here.
Assay [3] in a line: Cy5 fluorescence quenching or enhancement artefacts, artefact control for HCV NS3 helicase inhibitor project, biochemical, LOPAC1280 (AID 687037). The note with it: Cy5-DNA-NS3h complex fluorescence interference counterscreen.
In assay [4] the test system is Aerobactin synthetase IucA (Klebsiella pneumoniae). Put plainly: IucA aerobactin synthetase inhibitors, biochemical, Tocris library, absorbance (AID 1345561).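 Further: 100% = enzyme without compound and 0% = no enzyme.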 The note with it: purified IucA enzyme assay, absorbance (OD) read-out; stronger effect = lower value;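 tested at 8 µM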.
Assay [5] in a line: sensitizers of A549 cells to miR-34 induction, primary screen, imaging, A549 dox-inducible miR-34, nuclei and caspase counts (AID 1347080;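 active means compounds whose cell count with miR-34 switched on is under 0.7 times the count with it off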). As to conditions: A549 miR-34 inducible, Hoechst nuclei count, 48 h.
Assay [6] in a line: phospholipid biosynthesis inhibitors in animal cells, primary screen, cell-based, LOPAC library, screen 4 (AID 1347384). As to conditions: phospholipid biosynthesis inhibition screen, at 10 µM.
Assay [7] in a line: viability rescue of complex I mutant cybrids, primary screen, cell-based, galactose medium, ATP luminescence (AID 1645843;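 active means z-score of at least 1.8 in each of two replicates, scored against plate mean and spread of sample wells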;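 further: positive z means more ATP and so rescue of galactose-driven cybrid death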). As to conditions: complex I mutant cybrid cells, 72 h, stronger effect = higher value.
Where [8] appears, read: stronger effect = lower value, cell number ratio, induced over uninduced.
The mark [9] stands for this setting: measured here: relative caspase fold change +Dox/-Dox.
The mark [10] stands for this setting: measured here: total cells with miR-34 induction, stronger effect = lower value.
The mark [11] stands for this setting: measured here: total cells without miR-34 induction.

Molecules are shown by their SMILES. Several values for one entry are separate records, joined by “and”; a condition that tells them apart may be missing. Equal entries are not always repeated. Activity calls are given as the source filed them. Unless noted, how the calls were made is not given here.

Broadly, the inhibition is the change of the read-out against control, counted positive when it falls. The term remaining activity denotes the signal under treatment as a percentage of the control signal.

Turning to `Cc1cccc(C(=O)NCN2CCN(c3ccccc3C#N)CC2)c1`, in assay [1], the period change was 0.095 h (inactive). Further, the inhibition in assay [2] is -3% (inactive). Also, the fluorescence ratio (interference) in assay [3] was 1 (inactive). In addition, the remaining activity in assay [4] was 92.5% (inactive). For the same compound, the fold change is 0.97 (inactive) and 0.957 (inactive) in assay [5] (setting [8]); 0.725 and 1.8 in assay [5] (setting [9]). The cell count is 9570 and 9300 in assay [5] (setting [10]); 9870 and 9720 in assay [5] (setting [11]). The compound was classed as inactive in assay [6]. In assay [7], the z-score is -0.125 (inactive) and 0.395 (inactive).

For the compound `CCCCCCN(CCCCCC)C(=O)Cc1c(-c2ccc(F)cc2)[nH]c2ccccc12`, the period change in assay [1] was -0.08 h (inactive). Besides, in assay [2], the inhibition is 1% (inactive). The fluorescence ratio (interference) in assay [3] is 1 (inactive). In assay [4], the remaining activity is 100% (inactive). Further, the fold change in assay [5] (setting [8]) was 1.29 (inactive) and 0.933 (inactive); in assay [5] (setting [9]), 1.15 and 0.997. For the same compound, the cell count is 5020 and 4030 in assay [5] (setting [10]); 3880 and 4320 in assay [5] (setting [11]). For the same compound, the compound was called inactive in assay [6]. In assay [7], the z-score is -1.04 (inactive) and -1.23 (inactive).

Consider `COc1cc2c(CCNC(C)=O)c[nH]c2cc1Cl`, for which, in assay [1], the period change is -0.08 h (inactive). Also, in assay [2], the inhibition was -1% (inactive). Further, the fluorescence ratio (interference) in assay [3] was 1 (inactive). In addition, in assay [4], the remaining activity was 94.8% (inactive). The fold change was 1.06 (inactive) and 0.902 (inactive) in assay [5] (setting [8]); 2.61 and 0.855 in assay [5] (setting [9]). Further, the cell count in assay [5] (setting [10]) is 9840 and 8550; in assay [5] (setting [11]) it was 9250 and 9470. For the same compound, in assay [6], the result was inactive. Besides, the z-score in assay [7] is 0.525 (inactive) and -0.185 (inactive).

Turning to `Cc1ccc(O)c(N=Nc2ccccc2)n1`, in assay [1], the period change was -0.01 h (inactive). In addition, the inhibition in assay [2] was 1% (inactive). The fluorescence ratio (interference) in assay [3] was 0.9 (inactive). Further, the remaining activity in assay [4] was 110% (inactive). For the same compound, the fold change in assay [5] (setting [8]) was 0.956 (inactive) and 0.932 (inactive); in assay [5] (setting [9]), 0.751 and 0.659. Moreover, the cell count in assay [5] (setting [10]) is 10100 and 8850; in assay [5] (setting [11]), 10500 and 9490. Moreover, in assay [6], the compound was classed as inactive. The z-score in assay [7] is 1.16 (inactive) and 0.96 (inactive).

With `O=C(O)c1cc(=O)c2c(Cl)cc(Cl)cc2[nH]1`, the period change in assay [1] is -0.065 h (inactive). For the same compound, in assay [2], the inhibition is -1% (inactive). For the same compound, in assay [3], the fluorescence ratio (interference) is 1 (inactive). The remaining activity in assay [4] is 90.4% (inactive). Also, the fold change in assay [5] (setting [8]) was 0.981 (inactive) and 0.957 (inactive); in assay [5] (setting [9]), 0.527 and 0.88. Besides, the cell count is 10000 and 8540 in assay [5] (setting [10]); 10200 and 8930 in assay [5] (setting [11]). In addition, the compound was called inactive in assay [6]. In addition, the z-score in assay [7] was 0.135 (inactive) and -0.315 (inactive).

Regarding `N[C@H](C(=O)O)c1cc(O)cc(O)c1`, in assay [1], the period change is 0.11 h (inactive). The inhibition in assay [2] was -1% (inactive). Also, the fluorescence ratio (interference) in assay [3] is 1.1 (inactive). In assay [4], the remaining activity was 115% (inactive). Besides, the fold change is 1.01 (inactive) and 0.963 (inactive) in assay [5] (setting [8]); 1.04 and 0.77 in assay [5] (setting [9]). For the same compound, the cell count in assay [5] (setting [10]) was 10300 and 8780; in assay [5] (setting [11]), 10200 and 9120. The result in assay [6] was inactive. Further, in assay [7], the z-score is 0.215 (inactive) and -0.05 (inactive).

Regarding `O=C(O)C1=CCCN(CCON=C(c2ccccc2)c2ccccc2)C1`, the period change in assay [1] was -0.05 h (inactive). Further, the inhibition in assay [2] was 1% (inactive). Moreover, the fluorescence ratio (interference) in assay [3] is 1 (inactive). Further, in assay [4], the remaining activity was 122% (inactive). Besides, the fold change in assay [5] (setting [8]) is 1.08 (inactive) and 0.953 (inactive); in assay [5] (setting [9]), 0.8 and 1.02. The cell count in assay [5] (setting [10]) was 9470 and 9840; in assay [5] (setting [11]), 8800 and 10300. Also, the compound was called inactive in assay [6]. In addition, the z-score in assay [7] was 0.145 (inactive) and -0.05 (inactive).

`N#Cc1cc2nc(O)c(O)nc2cc1[N+](=O)[O-]`: the period change in assay [1] was 0.03 h (inactive). Besides, in assay [2], the inhibition was -1% (inactive). Further, in assay [3], the fluorescence ratio (interference) is 1 (inactive). Moreover, the remaining activity in assay [4] is 114% (inactive). For the same compound, the fold change in assay [5] (setting [8]) was 1.02 (inactive) and 0.856 (inactive); in assay [5] (setting [9]), 1.08 and 1.89. The cell count in assay [5] (setting [10]) was 9680 and 8420; in assay [5] (setting [11]), 9500 and 9840. The outcome in assay [6] was inactive. The z-score in assay [7] was 0.385 (inactive) and 0.185 (inactive).

Regarding `CC(C)(CO)Cc1cc(C(C)(C)C)c(O)c(C(C)(C)C)c1`, in assay [1], the period change is 0.05 h (inactive). Also, in assay [2], the inhibition was 0% (inactive). Besides, the fluorescence ratio (interference) in assay [3] was 1 (inactive). Moreover, the remaining activity in assay [4] is 101% (inactive). The fold change in assay [5] (setting [8]) is 1.04 (inactive) and 0.971 (inactive); in assay [5] (setting [9]) it was 1.88 and 0.81. For the same compound, the cell count was 7090 and 8690 in assay [5] (setting [10]); 6800 and 8950 in assay [5] (setting [11]). Also, in assay [6], the call was inactive. The z-score in assay [7] was -1.4 (inactive) and -0.73 (inactive).

`CCCCCCCC/C=C\CCCCCCCC(=O)NCCO`: in assay [1], the period change is 0.02 h (inactive). Besides, the inhibition in assay [2] is -1% (inactive). In assay [3], the fluorescence ratio (interference) is 1 (inactive). For the same compound, in assay [4], the remaining activity was 112% (inactive). The fold change in assay [5] (setting [8]) was 1.03 (inactive) and 1.01 (inactive) and 0.976 (inactive); in assay [5] (setting [9]), 0.948 and 0.828 and 0.812. Besides, the cell count in assay [5] (setting [10]) is 10400 and 5960 and 9000; in assay [5] (setting [11]), 10100 and 5900 and 9210. In assay [6], the compound was called inactive. The z-score in assay [7] was -1.28 (inactive) and -0.79 (inactive).

As for `S=C(S)N1CCCC1`, the period change in assay [1] is 0.08 h (inactive). In assay [2], the inhibition is -2% (inactive). Also, in assay [3], the fluorescence ratio (interference) is 1 (inactive). In assay [4], the remaining activity was 87.7% (inactive). The fold change in assay [5] (setting [8]) was 0.892 (inactive) and 0.97 (inactive); in assay [5] (setting [9]) it was 1.02 and 0.891. The cell count is 6850 and 8740 in assay [5] (setting [10]); 7680 and 9010 in assay [5] (setting [11]). Moreover, in assay [6], the result was inactive. For the same compound, in assay [7], the z-score is -1.38 (inactive) and -1.23 (inactive).

Regarding `c1ccc2nc(C3=NCCN3)ccc2c1`, the period change in assay [1] is 0.1 h (inactive). Further, in assay [2], the inhibition is 0% (inactive). In addition, in assay [3], the fluorescence ratio (interference) is 1 (inactive). Further, in assay [4], the remaining activity is 101% (inactive). In addition, the fold change in assay [5] (setting [8]) was 1.03 (inactive) and 0.931 (inactive); in assay [5] (setting [9]) it was 1.73 and 0.739. For the same compound, the cell count in assay [5] (setting [10]) is 9970 and 8800; in assay [5] (setting [11]) it was 9720 and 9460. Moreover, the compound was classed as inactive in assay [6]. Also, the z-score in assay [7] is 0.695 (inactive) and 0.09 (inactive).

`N=C(N)SCCc1cnc[nH]1`: the period change in assay [1] was 0.045 h (inactive). The inhibition in assay [2] was -3% (inactive). The fluorescence ratio (interference) in assay [3] is 1 (inactive). Moreover, the remaining activity in assay [4] was 120% (inactive). The fold change in assay [5] (setting [8]) is 0.923 (inactive) and 0.986 (inactive); in assay [5] (setting [9]), 1.08 and 0.938. For the same compound, the cell count in assay [5] (setting [10]) was 8720 and 7870; in assay [5] (setting [11]), 9460 and 7980. The outcome in assay [6] was inactive. Also, the z-score in assay [7] was 0.08 (inactive) and 0.435 (inactive).

For the compound `CCCN(CC1CC1)c1nc(C)nc(Nc2c(Cl)cc(Cl)cc2Cl)c1Cl`, the period change in assay [1] is 0.125 h (inactive). Further, in assay [2], the inhibition was -2% (inactive). In assay [3], the fluorescence ratio (interference) is 1 (inactive). Also, the remaining activity in assay [4] was 116% (inactive). The fold change in assay [5] (setting [8]) was 1.08 (inactive) and 0.941 (inactive); in assay [5] (setting [9]) it was 0.691 and 0.818. The cell count in assay [5] (setting [10]) was 9180 and 7650; in assay [5] (setting [11]) it was 8510 and 8120. Also, the outcome in assay [6] was inactive. Also, in assay [7], the z-score was -1.02 (inactive) and -0.83 (inactive).

For the origin of these results see PubChem BioAssay.
